Bioassay records (PubChem)
Most compounds without a hit are left out; they make up all but 3.4% or so of the library.
TEAD-YAP block: TEAD-YAP interaction inhibition | HEK-TIYL cells, TEAD-Gal4/YAP UAS-luciferase luminescence | inhibition, % at 9.12 µM | actives 1.4% (n = 640,000); in the data active = inhibition above about 32%
GPR151 activ: activators of human GPR151. Q8TDV0. PathHunter beta-arrestin GPR151 cells, luminescence. activation, % at 11.2 µM. actives 1% (n = 650,000). AID 1508602; in the data active = activation above about 4.9%
Target sequence (Q8TDV0 whole entry, looked up): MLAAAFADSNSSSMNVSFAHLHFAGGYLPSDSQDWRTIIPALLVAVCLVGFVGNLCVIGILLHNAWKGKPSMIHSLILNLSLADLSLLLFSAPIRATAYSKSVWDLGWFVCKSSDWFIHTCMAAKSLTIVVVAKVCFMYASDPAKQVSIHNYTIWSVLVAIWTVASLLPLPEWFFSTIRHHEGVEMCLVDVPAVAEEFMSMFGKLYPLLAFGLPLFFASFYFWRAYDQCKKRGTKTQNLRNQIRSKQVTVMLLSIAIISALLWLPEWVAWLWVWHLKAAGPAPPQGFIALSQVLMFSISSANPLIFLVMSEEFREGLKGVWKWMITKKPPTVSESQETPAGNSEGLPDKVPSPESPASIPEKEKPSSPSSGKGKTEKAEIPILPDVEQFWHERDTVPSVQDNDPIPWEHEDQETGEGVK
FBW7 act: human FBW7 E3 ligase activation, primary screen; normalized activity (activation), % at 26.1 µM; Q969H0; actives 0.13% (n = 650,000); AlphaScreen FBW7–phospho-cyclin E peptide binding, activator screen; in the data active = normalized activity above about 1.9%;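 also: purified mutant Fbw7 with reduced substrate affinity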
MITF inh: blocks human microphthalmia-associated transcription factor; actives 0.91% (n = 650,000); AID 1259374; AlphaScreen MITF homodimerization, bead proximity signal; inhibition, % at 2.6 µM; in the data active = inhibition above about 50%
Hits are given with their value; . = inactive.

SMILES | TEAD-YAP block | GPR151 activ | FBW7 act | MITF inh
CCCNC(=O)c1cccc(-c2cccc(C(C)=O)c2)n1 | . | . | . | .
Cc1cc(C)cc(C(=O)Nc2ccc(C(N)=O)cc2)c1 | . | . | . | .
COc1cc(Nc2nc(Cl)nc3c2ncn3-c2ccsc2)cc(OC)c1OC | 35 | . | . | .
Cc1cc(C(F)(F)F)nc(SCc2ccc(C(=O)O)o2)n1 | . | . | . | .
C=CCc1ccc(OCCNC)c(OC)c1 | . | . | . | .
O=C(CSc1nnnn1-c1ccc2c(c1)OCO2)Nc1cccc(O)c1 | . | . | . | .
Cc1cccc(C(=O)n2c(=S)nc3ccc(Cl)cn32)c1 | . | . | . | .
C/C=C/COC(=O)c1[nH]c2c(c1C)C(=O)CC(c1cccs1)C2 (configuration not stated) | 42 | . | . | .
Cc1ccc(-c2nc3cc(N)ccc3o2)cc1 | 54 | . | . | .
CCCN(CCC)C1=CC(=O)C(C)=C(C)C1=O | . | . | . | .
Cc1cc(/C=N/n2cnnc2)c(C)n1-c1ccc(Cl)cc1 | . | . | . | .
CCOc1ccc(S(=O)(=O)N(CC(=O)NCCC(C)C)c2ccc(F)cc2)cc1 | . | . | . | .
Cc1ccccc1OCCCn1cc(C=C2C(=O)N(C)C(=O)N(C)C2=O)c2ccccc21 | 34 | . | . | .
Cn1cc(-c2ccc3cnc(Nc4ccc(-n5cnc(N6CCOCC6)n5)cc4)nc3c2-c2ccccc2)cn1 | 97.6 | . | . | .
COc1ccc(/C=C/C(=O)c2cccc(OC)c2)cc1 | . | . | . | .
COc1ccc(Cl)cc1NC(=O)CN(C)S(=O)(=O)c1ccc(Br)cc1 | . | . | . | .
Cn1cc(-c2ccc3cnc(Nc4ccc(-n5cnc(C(C)(C)C)n5)cc4)nc3c2)cn1 | . | . | . | .
Cc1ccc(Nc2c3c(c(C#N)c4nc5ccccc5n24)CCC3)cc1C | . | . | 2.2 | .
Nc1nc(NCCO)cc(Nc2ccncn2)n1 | . | . | . | .
Cc1ccc(S(=O)(=O)Oc2ccccc2/C=N/NC(N)=S)cc1 | 61 | . | . | .
CC(=O)Nc1ccc(Oc2nnc(C)c3ccccc23)cc1 | 65.3 | . | . | .
Nc1c(C(=O)Nc2cccc3ccccc23)sc2nc3c(cc12)C(=O)CCC3 | 61 | . | . | .
O=C(O)c1cc(=O)c(O)c2c(O)c(O)c(O)cc2c1 | . | . | . | 89
O=C(CC1S/C(=N\N=C2CCCCCCC2)NC1=O)Nc1ccccc1 (configuration not stated) | . | . | . | .
Cc1nc(-c2ccc(NC(=O)c3cc4cc(Br)cc(Br)c4oc3=O)cc2)cs1 | . | . | . | .
SMILES | TEAD-YAP block | GPR151 activ | FBW7 act | MITF inh
COc1ccccc1OCc1nnc(SCC(=O)N(C)C)o1 | . | . | . | .
CC(=O)Nc1ccc(NC(=O)c2cc(C)nc3ccc(C)cc23)cc1 | 35 | . | . | .
CCN(Cc1ccccc1)c1ccc(/C=N/Nc2ncnc(N)c2[N+](=O)[O-])cc1 | 37 | . | . | .
O=C(Nc1ccc(F)cc1)c1ccc2c(c1)OCCO2 | 59 | . | . | .
COc1ccc(S(=O)(=O)/N=C2/C=C(Nc3ccccc3OC)C(=O)c3ccccc32)cc1 | . | . | . | 57
CN(Cc1ccccc1)C(=O)CSc1nnc(-c2cc(N(C)C)nc(N(C)C)n2)n1C | . | . | . | .
O=C(c1cc(COc2cccc3cnccc23)on1)N1CCN(C(=O)c2cccs2)CC1 | 43 | . | . | .
CN(C)c1ccc(N2C(=O)CSC2=S)cc1 | . | . | . | 54
COc1ccc2c(c1)OC(C)CN(CCC(=O)NCCCc1ccncc1)C2 (configuration not stated) | . | . | . | .
OC1CCN(c2cc(F)cc(-c3ccnc(Nc4ccc(-n5cnc(-c6ccccn6)n5)cc4)n3)c2)CC1 | 84.7 | . | . | .
O=C(Nc1ccc(Oc2ccccc2)cc1)c1ccc(F)c(S(=O)(=O)N2CCOCC2)c1 | 62.9 | . | . | .
Brc1ccc(-c2cn3c4ccccc4nc3n2CCCNC2CCCCC2)cc1 | . | . | 6.2 | .
CCc1cccc(C)c1NC(=O)c1cc2ccccc2oc1=O | . | . | . | .
CCC(Sc1nc2n[nH]c(C)c2c(=N)n1-c1cccc(C)c1)C(=O)N(CC)CC (configuration not stated) | 39 | . | . | .
Cc1ncn(-c2ccc(Nc3ncc4cccc(-c5nccs5)c4n3)cc2)n1 | 56 | . | . | .
Cc1ccc(C(=O)[C@@H]2[C@@H](c3ccsc3)C(C#N)(C#N)[C@H]3C=Cc4ccccc4N23)cc1 | . | . | . | .
O=C(Nc1cc(Cl)cc(Cl)c1)/C(=C/c1cccc([N+](=O)[O-])c1)NC(=O)c1ccc(F)cc1Cl | . | . | . | .
Cc1cc(C)nc(N/N=C/c2cc(Br)cc(Br)c2O)n1 | . | . | . | .
COc1cc(C2C=C(c3ccccc3)Nc3ncnn32)cc(OC)c1OC (configuration not stated) | 61 | . | . | .
O=C(CCl)Nc1ccc2c(c1)OC(F)(F)O2 | 37 | . | . | .
COc1cc(Nc2nc(Nc3ccccc3)c3ncn(-c4ccsc4)c3n2)cc(OC)c1OC | . | . | . | .
Cn1cc([N+](=O)[O-])c(C(=O)Nc2cccc([N+](=O)[O-])c2)n1 | . | . | . | .
Cc1ccccc1-n1nc2c(c1NC(=O)c1ccccc1Cl)CS(=O)C2 (configuration not stated) | . | . | . | .
CSc1nnc2c(n1)OC(c1ccco1)N(C(=O)c1ccccc1)c1ccccc1-2 (configuration not stated) | 53 | . | . | .
N#Cc1c(NC(=O)c2cccc3ccccc23)sc2c1CCC2 | 58.1 | . | . | .
SMILES | TEAD-YAP block | GPR151 activ | FBW7 act | MITF inh
N#Cc1ccccc1NC(=O)c1cc(Br)ccc1Cl | . | . | . | .
CN(C)c1ccc(C(=O)Nc2ccccc2Br)cc1 | 65 | . | . | .
c1cc(-n2cnc(N3CCOCC3)n2)ccc1Nc1cc2cc(-c3cn[nH]c3)ccc2cn1 | 92 | . | . | .
COc1ccccc1-n1cnc(N)c1C(=O)c1ccccc1 | 53 | . | . | .
COC(=O)C(C)Oc1ccc2c(C)c(Cc3ccccc3)c(=O)oc2c1 (configuration not stated) | . | . | . | .
COc1cccc(C2=CC(c3cc(OC)c(OC)c(OC)c3)n3ncnc3N2)c1 (configuration not stated) | 68 | . | . | .
COc1ccc(NC(=O)c2ccc(NC(=O)CSc3nnc(N)s3)cc2)cc1 | . | . | 8.2 | .
CCC(Sc1ccccc1C(=O)O)C(=O)O (configuration not stated) | . | . | . | .
O=c1c(Cl)c(Cl)cnn1C12CC3CC(CC(C3)C1)C2 | 78 | . | . | .
CCN(CC)Cc1cc(O)c(CN(CC)CC)cc1O | . | . | . | 76
COc1cccc(C2=CC(c3cc(Br)ccc3F)n3nnnc3N2)c1 (configuration not stated) | 46.1 | . | . | .
COc1cc(C2C(C#N)=C(N)N(c3ccc(Cl)c(Cl)c3)C3=C2C(=O)CC(C)(C)C3)cc(OC)c1OC (configuration not stated) | . | . | . | .
CCOc1ccc(N(C(C)C(=O)Nc2cc(Cl)ccc2OC)S(C)(=O)=O)cc1 (configuration not stated) | 32.5 | . | . | .
Cc1nc(C)n(-c2ccc(Nc3cc(-c4nn(-c5ccccc5C#N)cc4-c4ccccc4)ccn3)cc2)n1 | 33 | . | . | .
